Measurements: PubChem BioAssay AID1159580 (chemical genetic matrix, 2015)
In all, about 5,500 compounds went through this assay and about 2,000 (36%) were called active. About 18% were inconclusive and are not listed. This is one part of the list. Values without a mark were called inactive. Cut-off read from the data, not from the text of the source: active = normalized growth mostly below about 0.91 (no sharp cut-off); inconclusive = no clear call, values can overlap the other calls; inactive = mostly above about 0.92.

Assay: chemical genetic growth profiling, strain panel (AID 1159580);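 note: tested at 20 µM; growth read once vehicle control cultures reached saturation at 30 °C; 1 = growth at the plate median or of vehicle wells; lower values mean less growth of the strain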
Conditions: growth OD

O=C(O)C(O)C(O)C(=O)O (configuration not stated)
normalized growth (S. cerevisiae deletion strains, locus YJR075W, strain HOC1, active compounds read low): 0.993 | normalized growth (S. cerevisiae deletion strains, locus YKL009W, strain mrt4, active compounds read low): 0.985 | normalized growth (S. cerevisiae deletion strains, locus YKL068W, active compounds read low): 0.98 | normalized growth (S. cerevisiae deletion strains, locus YKL085W, strain MDH1 (second series), active compounds read low): 0.986 | normalized growth (S. cerevisiae deletion strains, locus YKL085W, strain MDH1, active compounds read low): 0.986 | normalized growth (S. cerevisiae deletion strains, locus YKL160W, strain elf1, active compounds read low): 1.01 | normalized growth (S. cerevisiae deletion strains, locus YKL190W, strain CNB1, active compounds read low): 0.978 | normalized growth (S. cerevisiae deletion strains, locus YKR001C, strain vps1, active compounds read low): 0.983 | normalized growth (S. cerevisiae deletion strains, locus YKR026C, strain gcn3, active compounds read low): 1.01 | normalized growth (S. cerevisiae deletion strains, locus YKR091W, strain srl3, active compounds read low): 1 | normalized growth (S. cerevisiae deletion strains, locus YLL001W, strain dnm1, active compounds read low): 0.992 | normalized growth (S. cerevisiae deletion strains, locus YLL026W, active compounds read low): 0.972 | normalized growth (S. cerevisiae deletion strains, locus YLL041C, strain sdh2, active compounds read low): 0.994 | normalized growth (S. cerevisiae deletion strains, locus YLR027C, strain aat2, active compounds read low): 0.999 | normalized growth (S. cerevisiae deletion strains, locus YLR039C, strain RIC1, active compounds read low): 0.961 | normalized growth (S. cerevisiae deletion strains, locus YLR058C, strain SHM2, active compounds read low): 0.976 | normalized growth (S. cerevisiae deletion strains, locus YLR102C, strain apc9, active compounds read low): 0.988 | normalized growth (S. cerevisiae deletion strains, locus YLR113W, strain HOG1, active compounds read low): 0.938 | normalized growth (S. cerevisiae deletion strains, locus YLR221C, strain rsa3, active compounds read low): 0.986 | normalized growth (S. cerevisiae deletion strains, locus YLR258W, strain gsy2, active compounds read low): 0.998 | normalized growth (S. cerevisiae deletion strains, locus YLR262C, strain YPT6 (second series), active compounds read low): 1.01 | normalized growth (S. cerevisiae deletion strains, locus YLR262C, strain YPT6, active compounds read low): 0.934 | normalized growth (S. cerevisiae deletion strains, locus YLR268W, strain sec22, active compounds read low): 0.971 | normalized growth (S. cerevisiae deletion strains, locus YLR320W, strain mms22, active compounds read low): 1 | normalized growth (S. cerevisiae deletion strains, locus YLR330W, strain CHS5, active compounds read low): 0.991 | normalized growth (S. cerevisiae deletion strains, locus YLR342W, strain FKS1 (second series), active compounds read low): 1.03 | normalized growth (S. cerevisiae deletion strains, locus YLR342W, strain FKS1, active compounds read low): 0.997 | normalized growth (S. cerevisiae deletion strains, locus YLR357W, strain rsc2, active compounds read low): 0.966 | normalized growth (S. cerevisiae deletion strains, locus YLR370C, strain arc18, active compounds read low): 1 | normalized growth (S. cerevisiae deletion strains, locus YLR371W, strain rom2, active compounds read low): 0.997 | normalized growth (S. cerevisiae deletion strains, locus YLR384C, strain iki3, active compounds read low): 0.988 | normalized growth (S. cerevisiae deletion strains, locus YLR418C, strain cdc73, active compounds read low): 0.986 | normalized growth (S. cerevisiae deletion strains, locus YML016C, strain PPZ1, active compounds read low): 0.992 | normalized growth (S. cerevisiae deletion strains, locus YML032C, strain rad52, active compounds read low): 1 | normalized growth (S. cerevisiae deletion strains, locus YML120C, strain ndi1, active compounds read low): 0.998 | normalized growth (S. cerevisiae deletion strains, locus YML124C, strain tub3, active compounds read low): 0.997 | normalized growth (S. cerevisiae deletion strains, locus YMR058W, strain fet3, active compounds read low): 1.01 | normalized growth (S. cerevisiae deletion strains, locus YMR078C, strain ctf18, active compounds read low): 0.984 | normalized growth (S. cerevisiae deletion strains, locus YMR125W, strain sto1, active compounds read low): 0.987 | normalized growth (S. cerevisiae deletion strains, locus YMR129W, active compounds read low): 0.995 | normalized growth (S. cerevisiae deletion strains, locus YMR205C, strain PFK2, active compounds read low): 0.981 | normalized growth (S. cerevisiae deletion strains, locus YMR223W, strain ubp8, active compounds read low): 1 | normalized growth (S. cerevisiae deletion strains, locus YMR231W, strain pep5, active compounds read low): 1 | normalized growth (S. cerevisiae deletion strains, locus YMR263W, strain SAP30, active compounds read low): 0.976 | normalized growth (S. cerevisiae deletion strains, locus YMR307W, strain GAS1, active compounds read low): 0.921 | normalized growth (S. cerevisiae deletion strains, locus YNL067W, strain RPL9B, active compounds read low): 0.993 | normalized growth (S. cerevisiae deletion strains, locus YNL071W, strain lat1, active compounds read low): 0.987 | normalized growth (S. cerevisiae deletion strains, locus YNL128W, strain TEP1, active compounds read low): 0.981 | normalized growth (S. cerevisiae deletion strains, locus YNL153C, strain GIM3, active compounds read low): 0.979 | normalized growth (S. cerevisiae deletion strains, locus YNL183C, strain NPR1, active compounds read low): 0.919 | normalized growth (S. cerevisiae deletion strains, locus YNL209W, strain ssb2, active compounds read low): 1.02 | normalized growth (S. cerevisiae deletion strains, locus YNL233W, strain BNI4, active compounds read low): 0.986 | normalized growth (S. cerevisiae deletion strains, locus YNL248C, strain rpa49, active compounds read low): 0.994 | normalized growth (S. cerevisiae deletion strains, locus YNL250W, strain rad50, active compounds read low): 0.987 | normalized growth (S. cerevisiae deletion strains, locus YNL271C, strain bni1, active compounds read low): 0.992 | normalized growth (S. cerevisiae deletion strains, locus YNL298W, strain CLA4, active compounds read low): 0.988 | normalized growth (S. cerevisiae deletion strains, locus YNL307C, strain MCK1, active compounds read low): 0.991 | normalized growth (S. cerevisiae deletion strains, locus YNL322C, strain KRE1 (second series), active compounds read low): 0.985 | normalized growth (S. cerevisiae deletion strains, locus YNL322C, strain KRE1, active compounds read low): 0.99 | normalized growth (S. cerevisiae deletion strains, locus YNR049C, strain mso1, active compounds read low): 1 | normalized growth (S. cerevisiae deletion strains, locus YNR052C, strain pop2, active compounds read low): 0.991 | normalized growth (S. cerevisiae deletion strains, locus YOL006C, strain TOP1, active compounds read low): 0.97 | normalized growth (S. cerevisiae deletion strains, locus YOL012C, strain htz1): 1.53 | normalized growth (S. cerevisiae deletion strains, locus YOL147C, strain pex11, active compounds read low): 0.987 | normalized growth (S. cerevisiae deletion strains, locus YOR001W, strain rrp6, active compounds read low): 0.991 | normalized growth (S. cerevisiae deletion strains, locus YOR061W, strain CKA2, active compounds read low): 0.959 | normalized growth (S. cerevisiae deletion strains, locus YOR069W, strain VPS5, active compounds read low): 0.997 | normalized growth (S. cerevisiae deletion strains, locus YOR070C, strain gyp1, active compounds read low): 0.984 | normalized growth (S. cerevisiae deletion strains, locus YOR080W, strain dia2, active compounds read low): 1 | normalized growth (S. cerevisiae deletion strains, locus YOR083W, strain WHI5, active compounds read low): 1.01 | normalized growth (S. cerevisiae deletion strains, locus YOR106W, strain vam3, active compounds read low): 0.994 | normalized growth (S. cerevisiae deletion strains, locus YOR136W, strain idh2, active compounds read low): 0.997 | normalized growth (S. cerevisiae deletion strains, locus YOR144C, strain elg1, active compounds read low): 0.986 | normalized growth (S. cerevisiae deletion strains, locus YOR184W, strain ser1, active compounds read low): 1.01 | normalized growth (S. cerevisiae deletion strains, locus YOR231W, strain MKK1, active compounds read low): 0.959 | normalized growth (S. cerevisiae deletion strains, locus YOR265W, strain rbl2, active compounds read low): 0.995 | normalized growth (S. cerevisiae deletion strains, locus YOR270C, strain vph1, active compounds read low): 0.979 | normalized growth (S. cerevisiae deletion strains, locus YOR290C, strain snf2, active compounds read low): 1.02 | normalized growth (S. cerevisiae deletion strains, locus YOR316C, strain cot1, active compounds read low): 0.98 | normalized growth (S. cerevisiae deletion strains, locus YPL051W, strain arl3, active compounds read low): 1.01 | normalized growth (S. cerevisiae deletion strains, locus YPL055C, strain LGE1, active compounds read low): 0.965 | normalized growth (S. cerevisiae deletion strains, locus YPL078C, strain atp4, active compounds read low): 0.999 | normalized growth (S. cerevisiae deletion strains, locus YPL106C, strain sse1, active compounds read low): 0.976 | normalized growth (S. cerevisiae deletion strains, locus YPL240C, strain hsp82, active compounds read low): 0.989 | normalized growth (S. cerevisiae deletion strains, locus YPL241C, strain CIN2, active compounds read low): 1.07 [resistant] (active) | normalized growth (S. cerevisiae deletion strains, locus YPL256C, strain CLN2, active compounds read low): 0.943 | normalized growth (S. cerevisiae deletion strains, locus YPR119W, strain clb2, active compounds read low): 0.994 | normalized growth (S. cerevisiae deletion strains, locus YPR141C, strain kar3, active compounds read low): 0.97 | normalized growth (S. cerevisiae deletion strains, locus YPR163C, strain tif3, active compounds read low): 0.991 | normalized growth (S. cerevisiae deletion strains, locus YPR167C, strain met16, active compounds read low): 0.98 | normalized growth (S. cerevisiae deletion strains, strain wtn01, active compounds read low): 0.997 | normalized growth (S. cerevisiae strains, strain wild type, active compounds read low): 0.996
